PubChem BioAssay AID1021 (Emory University Molecular Libraries Screening Center, 2008)
“And” between values parts separate entries of the source, which are not always exact repeats. Identical values can stand only once. The campaign covered roughly 220,000 compounds. About 2,100 (0.95%) were called active.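 How the source made its calls: active means compounds that cut the binding signal by more than half at the single screening dose; inactive means the rest.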 This excerpt belongs to a sample that is enriched for actives.

These compounds were tested against Induced myeloid leukemia cell differentiation protein Mcl-1 (Homo sapiens) (UniProt Q07820) (assay: disruptors of Mcl-1 and Bid BH3 peptide – biochemical, TR-FRET, 1536-well, primary screen (AID 1021;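 further: His-tagged Mcl-1 with europium anti-His antibody binding Bid BH3 peptide; 0% = Mcl-1 plus peptide wells and 100% = peptide-only wells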)). Conditions: TR-FRET Mcl-1/Bid-Dy647 peptide binding, at 21.7 µM, hits give high values.
Sequence of Induced myeloid leukemia cell differentiation protein Mcl-1 (Homo sapiens) (Q07820 whole entry, looked up): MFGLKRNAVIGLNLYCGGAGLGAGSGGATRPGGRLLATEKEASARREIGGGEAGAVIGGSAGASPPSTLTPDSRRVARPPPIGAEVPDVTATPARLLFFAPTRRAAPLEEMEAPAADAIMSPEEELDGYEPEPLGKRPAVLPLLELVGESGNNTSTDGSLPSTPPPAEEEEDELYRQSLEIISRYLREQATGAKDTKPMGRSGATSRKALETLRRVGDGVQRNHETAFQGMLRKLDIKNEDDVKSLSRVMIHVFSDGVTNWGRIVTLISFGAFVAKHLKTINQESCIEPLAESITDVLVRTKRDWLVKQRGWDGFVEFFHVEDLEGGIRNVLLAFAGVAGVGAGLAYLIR

inhibition, active:
COC(=O)CN1C(C)=Nc2ccc(Br)cc2C1c1ccccc1 (stereo not given) 67.2%
O=C(COC(=O)Cn1cnc2ccccc21)Nc1cccc2c1C(=O)c1ccccc1C2=O 52.5%
CCn1c(SCC(=O)NCc2ccco2)nnc1-c1ccc(N)cc1 75.2%
COc1ccc(C2c3c(C)nn(-c4ccccc4)c3NC(=O)N2c2ccccc2)cc1 (stereo not given) 76.8%
O=S(=O)(c1cccc(-c2nnc(SC(F)F)n2-c2ccccc2)c1)N1CCCCC1 91.8%
CC(Sc1nnc2c(n1)C1CCC2(C)C1(C)C)C(=O)Nc1ccccc1 (stereo not given) 66.7%
Cc1ccc(C(CC(=O)O)Nc2nc(N3CCCCC3)nc(N3CCCCC3)n2)cc1 (stereo not given) 50.7%
CN(C)CCCO/N=C(\c1ccccc1)c1ccncc1 54.2%
Cc1ccc(-c2cc(C(=O)NCc3cn(C)nc3C)c3cc(Br)ccc3n2)cc1 57.4%
CCOC(=O)Nc1ccc2c(c1)N(C(=O)CCN1CCN(CCO)CC1)c1ccccc1CC2 51.3%
Cc1ccc(S/C(=N\S(=O)(=O)c2ccc(Cl)cc2)c2ccccc2)cc1 61.7%
COc1ccc2nc(Nc3nc4ccc(NC(C)=O)cc4s3)sc2c1 72.8%
O=[N+]([O-])C(=c1ccc2c(c1)N1C3=C(CCCC3)CC3CCCCC31N=2)[N+](=O)[O-] (stereo not given) 78.9%
FC(F)(F)c1cccc(N/N=C/c2ccccc2)c1 93.7%
CCOc1ccc(N=C2NC(=O)S/C2=C\c2ccc(O)cc2)cc1 85.2%
Clc1ccccc1CSc1nnc(-c2ccco2)c(-c2ccco2)n1 99.3%
O=c1c2ccccc2nc(CSc2nnnn2-c2ccccc2)n1-c1ccccc1 67%

inhibition, inactive:
O=C1NNC(c2ccccc2)=N/C1=C\c1ccc(Cl)cc1 -13.5%
CC(O)CNCCOc1cccc(Oc2ccccc2)c1 (stereo not given) -8.32%
Cc1ccccc1CCN(CC(=O)NC1CCCCC1)C(=O)c1csnn1 -16.2%
S=C(NNC(=S)NC1CC2C=CC1C2)NC1CC2C=CC1C2 (stereo not given) -96.2%
CC1COc2ccccc2N1C(=O)c1cccnc1Cl (stereo not given) -17.1%
O=C(O)C(NS(=O)(=O)c1cccc2nsnc12)c1ccccc1 (stereo not given) -3.92%
Cn1nccc1NC(=O)Nc1ccc(OC(F)(F)F)cc1 -8.69%
COc1cc(C(=S)N2CCOCC2)ccc1O -30.2%
Cc1ccc(NC(=O)c2nc[nH]c2C(=O)N[C@@H](CCCCNC(=O)OC(C)(C)C)C(=O)OC(C)(C)C)cc1 -46.2%
CC(Sc1nc(-c2ccccc2)cc(C(F)(F)F)n1)C(=O)Nc1ccc2c(c1)OCO2 (stereo not given) -32.5%
O=C(NNC1=C(C(=O)C(F)(F)F)CCC1)c1ccncc1 -42.6%
COc1cc(OC)nc(N/N=C(\c2ccccc2)c2ccncc2)n1 1.66%
COc1ccc(CCNC(=O)COC(=O)C2CCCCC2)cc1 -25.9%
O=C(N/N=C/c1ccc([N+](=O)[O-])o1)c1cccc(S(=O)(=O)N2CCOCC2)c1 -61.1%
CCOC(=O)c1cnc2[nH]c3ccccc3n2c1=O 10.7%
Cc1c(C=O)c2ccccc2n1CC(=O)O -7.49%
Cc1cccc(C2C3=C(CCCC3=O)N=C3c4ccccc4C(=O)C32)c1 (stereo not given) -45%
COc1ccccc1-n1cn[nH]c1=S -143%
CCOC(=O)c1c(NC(=S)Nc2ccccc2C)sc2c1CCC2 -25.3%
O=C(O)CC12CC3CC(C1)CC(n1ncc(NCc4ccc(F)cc4)c(Cl)c1=O)(C3)C2 -0.52%
N#CCC(=O)N/N=C/c1cn(Cc2ccc3ccccc3c2)c2ccccc12 25.7%
Cc1ccc(N=Nc2c(C)[nH]n(-c3ccccc3)c2=O)cc1 -11.4%
O=C(Nc1ccc(Br)cn1)C1CCN(S(=O)(=O)c2cccs2)CC1 -17.8%
Cc1ccc2[nH]c3c(=O)n(Cc4ccccn4)cnc3c2c1 14.7%
CNC(=O)c1cccc2nc3ccccc3nc12 -18.3%
CN=c1scc(-c2cc(OC)ccc2OC)n1/N=C/c1c(C)[nH]c2ccccc12 39.1%
CCN(CC)c1ccc(S(=O)(=O)N2CCOCC2)cc1NC(=O)CSc1cccc[n+]1[O-] -69%
CCN1C(=O)/C(=C2/Sc3ccccc3N2CCCS(=O)(=O)O)SC1=S -30.2% and -29.9%
Cc1cc(C)nc(Nc2ncn[nH]2)n1 -30%
COc1ccccc1C(=O)NNC(=O)c1ccc(NC(=O)c2ccccc2)cc1 -23.3%
CN(C)C(=O)c1nc2ccc(Cl)cn2c1CNCc1cccc(OC(F)(F)F)c1 -1.45%
Cc1cc(=O)oc2c(C(=O)c3ccccc3)c(OCC(N)=O)ccc12 -15.3%
CC(C)n1c(=O)[nH]c2cc(C(=O)Nc3ccccc3)ccc21 -10.9%
COC(=O)c1c(NC(=O)c2c(Cl)cnn2C)sc(C)c1C -24%
COc1ccc(C(=O)NNS(=O)(=O)c2ccc(C)cc2)cc1 -16.3%
CCc1cc2cc(OC)ccc2nc1SCC(=O)Nc1cc(OC)c(OC)cc1C(=O)O -3.27%
CCOC(=O)N/N=C1\CC(C)S(=O)(=O)c2ccc(Cl)cc21 (stereo not given) -6.47%
CS(=O)(=O)c1ccc2nc(NC(=O)C3CCCCC3)sc2c1 -11%
COc1ccc2nc(Nc3nc4cc5c(cc4s3)OCCO5)sc2c1 -62.6%
O=C(NCCc1ccccn1)c1cccnc1Oc1ccc(Cl)cc1 -2.11%
Cc1cc(NS(=O)(=O)c2ccc(NC(=O)c3cccc(OC(F)F)c3)cc2)nc(C)n1 -2.38%
O=C(NCc1ccco1)c1nn2cccnc2c1Cl -10.8%
NC1=NC(=O)S/C1=C\c1ccc(O)cc1 -45.3%
CCOC(=O)N1CCN(C(=O)c2ccc(S(=O)(=O)c3ccc(C)cc3)c(NC(C)=O)c2)CC1 -11.4%
CCC(C)(C)NC(=O)C1c2ccccc2Oc2ccccc21 -5.83%
CCCCCC(=O)Nc1ccc(-c2cn3cccnc3n2)cc1 -4.56%
O=C(C1CCCO1)N(c1ccc(F)cc1)C1C=CS(=O)(=O)C1 (stereo not given) -15.9%
COc1ccc2c(c1)C(C)=CC(C)(C)N2C(=O)Nc1ccccc1 -36.6%
COC(=O)N(NC(=O)C(O)(C(C)C)C(C)C)c1ccccc1 -9.27%
COC(=O)[C@H](CC(C)C)NC(=O)N1CCCCC1C (stereo not given in full) -3.65%
N#CCCCn1c(O)c(N=NC(=O)C(O)c2ccccc2)c2ccccc21 (stereo not given) -13.3%
O=C(CN1CCOCC1)N/N=C/c1ccc(-c2ccc(Br)cc2)o1 -11.9%
Nc1nc(SCc2ccccc2Cl)n[nH]1 -6.93%
COCCCNc1nc2c(-c3cccc(C(F)(F)F)c3)nnn2c2ccccc12 -13.1%
CCC(CC)NC(=O)CSc1nnc(-c2c[nH]c3ccccc23)o1 1.1%
CC(C)n1c(=S)[nH]c2cc(C(F)(F)F)ccc21 -33.7%
COc1cc(/C=N/NC(=O)CCc2n[nH]c(=O)[nH]c2=O)ccc1O -25.6%
CCOC(=O)c1c(NC(=S)NC)sc2c1CCCC2 -22.5%
